Screening results (PubChem)
Fam108B counter: mouse Fam108B serine hydrolase inhibitors, primary screen, counter-screen for RBBP9 inhibitor project, biochemical, fluorescence polarization. inhibition, % at 9.51 µM. AID 1947, 2009. recombinant Fam108B, FP-Rh probe fluorescence polarization. 300,000 compounds, 0.33% hits;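 active = inhibition above the screen mean inhibition plus 3 SD, computed separately per campaign, cut at about 18% in these data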;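 also: inhibitors lower polarization as less probe binds the enzyme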
PREPL inhibitor: PREPL enzyme inhibitors, primary screen, biochemical, fluorescence polarization; 320,000 compounds, 0.68% hits; inhibition, % at 5.96 µM; Prolyl endopeptidase-like (Homo sapiens), Q4J6C6; recombinant PREPL, fluorescence polarization activity-based probe; in the data active = inhibition above about 43%
PME-1 primary: PME-1 inhibitors via competitive probe labeling, primary screen, biochemical, fluorescence polarization, FP-Rh probe, HTS | 320,000 compounds, 0.53% hits | Protein phosphatase methylesterase 1 (Homo sapiens), Q9Y570 | recombinant PME-1 | AID 2130, 2009 | inhibition, % at 5.9 µM;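 active = inhibition above the campaign mean of all compounds plus 3 SD, cut at about 26% in these data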;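 also: competitive labeling of PME-1 active site by serine hydrolase directed probe; inhibitors block probe labeling so polarization falls and inhibition rises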
LYPLA2 inh: LYPLA2 inhibitors, primary screen, counter-screen for PME1 inhibitor project, biochemical, fluorescence polarization, FP-Rh probe ABPP; inhibition, % at 5.9 µM; 320,000 compounds, 0.38% hits; Acyl-protein thioesterase 2 (Homo sapiens), O95372; recombinant LYPLA2;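 active = inhibition above the screen-wide mean plus 3 SD, limit set per campaign, cut at about 26% in these data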
Target sequence (O95372 whole entry, looked up): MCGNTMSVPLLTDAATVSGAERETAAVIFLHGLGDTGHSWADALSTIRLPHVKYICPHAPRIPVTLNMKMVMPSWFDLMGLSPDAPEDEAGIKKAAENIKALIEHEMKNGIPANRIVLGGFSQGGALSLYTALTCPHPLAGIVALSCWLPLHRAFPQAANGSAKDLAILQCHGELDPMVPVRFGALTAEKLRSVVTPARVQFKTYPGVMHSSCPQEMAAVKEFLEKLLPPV
LYPLA1 inh: LYPLA1 inhibitors, primary screen, counter-screen for PME1 inhibitor project, biochemical, fluorescence polarization, FP-Rh probe ABPP. recombinant LYPLA1. Acyl-protein thioesterase 1 (Homo sapiens), O75608. inhibition, % at 5.9 µM. AID 2174, 2009. 320,000 compounds, 0.16% hits;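 active = inhibition above the mean of all tested compounds plus 3 SD, set per campaign, cut at about 14% in these data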;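 also: inhibitors block serine hydrolase probe labeling of LYPLA1 so polarization falls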
Target sequence (O75608 whole entry, looked up): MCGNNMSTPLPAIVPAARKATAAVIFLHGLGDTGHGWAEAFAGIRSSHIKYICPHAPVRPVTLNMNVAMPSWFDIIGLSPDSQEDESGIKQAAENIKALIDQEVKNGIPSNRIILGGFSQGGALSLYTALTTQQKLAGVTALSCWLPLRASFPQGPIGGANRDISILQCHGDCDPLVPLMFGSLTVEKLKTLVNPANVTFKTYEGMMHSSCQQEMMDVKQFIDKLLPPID
Each line names hits and unclear results; the compound was inactive in the other large screens. Rows were chosen to be rich in hits. Some 1.3% of all compounds tested hit in one or more screens of this group.

O=C(Nc1cccc(S(=O)(=O)C(F)F)c1)c1ccc(S(=O)(=O)N2CCOCC2)cc1	none
CCCCCNc1nc(-c2ccccc2)cs1	PREPL inhibitor 69.9
Cc1ccc(S(=O)(=O)NCc2ccc(C(=O)N3CCN(Cc4ccccc4)CC3)cc2)cc1	none
O=C(c1cc(COc2ccc(F)c(F)c2)on1)N1CCN(C2CCCCC2)C(=O)C1	none
O=C(COc1ccccc1[N+](=O)[O-])N/N=C/c1ccc(OC(=O)c2ccco2)cc1	PREPL inhibitor 62
OC(CNCC(c1ccc(Cl)cc1Cl)c1c[nH]c2ccccc12)c1ccccc1 (centres undefined)	none
COC(=O)[C@@]12CCCN1[C@H](c1ccc(-c3ccc(Cl)c(Cl)c3)cc1)[C@H]1C(=O)N(C)C(=O)[C@H]12	none
COC(=O)C(C(C)=O)C1=C/C(=N\S(=O)(=O)c2ccc(C)cc2)c2ccccc2C1=O (centres undefined)	none
COc1ccc(/C=C/c2c(-c3ccc(OC)cc3)oc3cccnc23)cc1	PME-1 primary 27
O=C(c1cc([N+](=O)[O-])ccc1Cl)N1CCN(c2ccc(F)cc2)CC1	PREPL inhibitor 45.0
Cc1ccc2[nH]c(O)c(N=NC(=O)c3ccc(NS(=O)(=O)c4cccs4)cc3)c2c1	PME-1 primary 52
CCCCn1c(NC(=O)c2ccc(F)cc2)c(C#N)c2nc3ccccc3nc21	Fam108B counter 56, LYPLA2 inh 61, LYPLA1 inh 60
CCOc1cc(/C=C2/C(=N)N3C(=NC2=O)SN=C3S(C)(=O)=O)ccc1OS(=O)(=O)c1ccccc1	none
O=C(NCc1ccccc1F)Nc1ccc([N+](=O)[O-])cc1	none
CCOc1cc(/C=C2\N=C(SCC)SC2=O)cc([N+](=O)[O-])c1OC(C)=O	PME-1 primary 35
O=C(O)c1ccccc1Nc1cccc(OCc2ccc3ccccc3n2)c1	PME-1 primary 30
CN(C)c1ccc(C(CNC(=O)c2ccc(C#N)cc2)c2c[nH]c3ccccc23)cc1 (centres undefined)	PREPL inhibitor 65.1
N#Cc1ccccc1Cn1c(=O)n(-c2ccc(CC(=O)NCc3ccco3)cc2)c(=O)c2sccc21	PME-1 primary 37.3
CCN(CC)S(=O)(=O)c1ccc(Cl)c(NC(=O)COC(=O)c2ccc(O)cc2)c1	PME-1 primary 29.0
O=c1c2c(nc3nc(NCc4cccc5ccccc45)[nH]n13)CCC2	none
COc1cc(/C=N/NC(=O)COc2ccccc2[N+](=O)[O-])ccc1OC(=O)c1ccco1	PREPL inhibitor 101
CCC(=O)NC(=S)Nc1ccc(NC(=O)c2ccccc2[N+](=O)[O-])cc1	none
CCN(CC)S(=O)(=O)c1ccc(Cl)c(NC(=O)COC(=O)c2cccn2C)c1	PME-1 primary 32.9
N#C/C(=C\c1ccc(-c2ccccc2[N+](=O)[O-])o1)C(=O)Nc1nc(-c2cccs2)cs1	PME-1 primary 29.1
O=[N+]([O-])c1cccc(Oc2cnccn2)c1	none
O=C(c1ccccc1)N1CCN(C(=O)c2ccc([N+](=O)[O-])cc2)CC1	none
COc1ccc(-n2nc(C(=O)NCC(=O)N3CCCC3)c3ccccc3c2=O)c(OC)c1	none
CN1CCc2c(sc3c2C(=O)NC(c2cccc(OC(=O)c4cccs4)c2)N3)C1 (centres undefined)	PREPL inhibitor 52
CN1CCN(c2ccc(NC(=O)c3ccc(-c4ccc(Br)cc4)o3)cc2)CC1	PME-1 primary 29.6
O=C(N=Nc1c(O)[nH]c2ccc(F)cc12)c1ccc(NS(=O)(=O)c2cccs2)cc1	none (no result: Fam108B counter)
O=C(N/N=C\c1ccc(COc2ccc([N+](=O)[O-])cc2)o1)c1cccc(Cl)c1	PME-1 primary 35.6
Cc1ccc(S(=O)(=O)Nc2ccc(Br)cc2C(NCC(=O)O)c2ccccc2)cc1 (centres undefined)	none
CCc1ccc(N2CC(C(=O)OCC(=O)Nc3ccc([N+](=O)[O-])cc3)CC2=O)cc1 (centres undefined)	none (no result: Fam108B counter)
COc1cccc(-c2nc(NC3CCCC3)c3ccccc3n2)c1O	PME-1 primary 27.4
N#C/C(=C/c1ccc(N2CCOCC2)o1)c1ccc(Cl)cc1	Fam108B counter 21
C#CCOCCOCCOCCNc1nc(N2CCN(C(=O)[C@H](CCC(=O)O)n3cc([C@@H](N)[C@H](C)CC)nn3)CC2)nc(N2CCN(C(=O)[C@H](CCC(=O)O)n3cc([C@@H](N)CC(N)=O)nn3)CC2)n1	none (no result: Fam108B counter, PME-1 primary, LYPLA2 inh, LYPLA1 inh)
CCCCCCC1CC(CCC(=O)Nc2ccc([N+](=O)[O-])cc2)C(=O)O1 (centres undefined)	none
CCCCOc1cccc(C(=O)NC(=S)Nc2ccc(Cl)c(C(=O)O)c2)c1	none
CC(=O)N1CCN(c2ccc(NC(=O)c3ccc(C)cc3)cc2)CC1	none
O=C(c1cccc(C(=O)N2CCN(c3ncccn3)CC2)c1)N1CCN(c2ncccn2)CC1	none
N#C/C(=C\c1ccc(N2CCOCC2)o1)c1nc2ccccc2[nH]1	none
CCN(CC)S(=O)(=O)c1ccc(C)c(NC(=O)COC(=O)c2ccc(C)c(S(=O)(=O)N3CCOCC3)c2)c1	PME-1 primary 51.5
Cc1ccc(S(=O)(=O)N2CCN(C(=O)Cn3c(=O)cnc4ccccc43)CC2)cc1	PME-1 primary 37 (no result: Fam108B counter)
O=[N+]([O-])c1cc(-c2nnc(-c3ccccc3)o2)ccc1Oc1ccc(Cl)cc1	none
COc1ccc(N=Nc2nc(-c3ccccc3)c(-c3ccccc3)[nH]2)cc1	PME-1 primary 28
Oc1[nH]c2ccccc2c1N=Nc1nc2ccccc2s1	PME-1 primary 29
CCCNc1nc2nc3ccccn3c(=O)c2cc1C(=O)NCCN1CCOCC1	none
Cc1ccc(S(=O)(=O)Oc2cccc(/C=N/Nc3ccc(C(=O)O)cc3)c2)cc1	PME-1 primary 31
O=C(CN1CCN(c2nc(-c3ccccc3)cs2)CC1)Nc1ccc2c(c1)OCO2	PREPL inhibitor 48.2
Cc1ccc(NS(=O)(=O)c2ccc3c(c2)C(=O)c2ccccc2C3=O)c(C)c1	PME-1 primary 32
CCCCC1CCC(C(=O)N(C)CC(=O)Nc2cccc(OC)c2)CC1 (centres undefined)	none (no result: Fam108B counter)
CCN(CC)S(=O)(=O)c1ccc(Cl)c(NC(=O)COC(=O)C2CCCCC2)c1	none (no result: Fam108B counter)
O=C(COC(=O)CCCOc1ccccc1)NNC(=O)c1ccc([N+](=O)[O-])cc1	none
CCN(CC)c1ccc(/C=N/NC(=O)Cc2nnc(NC(=O)Nc3ccccc3)s2)cc1	Fam108B counter 47, PME-1 primary 37
Cn1c(=O)c2c(ncn2CC(=O)Nc2cc(S(=O)(=O)N3CCCCC3)ccc2O)n(C)c1=O	none (no result: Fam108B counter, PME-1 primary, LYPLA2 inh, LYPLA1 inh)
Cc1cc(C)nc(N/N=C/C2=C(N3CCOCC3)C(=C\c3ccc(Cl)cc3)/CC2)n1	none
CCN1CCN(c2c(/C=C3\SC(=S)N(Cc4ccco4)C3=O)c(C)c(C#N)c(=O)n2C)CC1	none
COc1ccc(N2CCc3c(C)nc4c(OC)cc(OC)cc4c32)c(OC)c1	PREPL inhibitor 48.0
COc1ccc2[nH]c(O)c(N=NC(=O)c3ccc(NS(=O)(=O)c4cccs4)cc3)c2c1	PME-1 primary 30 (no result: Fam108B counter)
O=C(Cc1c(F)cccc1Cl)N1CCN(S(=O)(=O)c2cccc(F)c2)CC1	none
CCC1C(=O)NCCN1C(=O)c1ccc(OC)c(OC2CCN(C(C)=O)CC2)c1 (centres undefined)	none
